# Results from PubChem BioAssay (NCI).
# About 83,000 compounds went through this panel and 20% of them were active in at least one assay; those are over-represented in the sample as a whole.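 Growth was measured after 48 h exposure to one concentration of compound in 96-well plates. Values under 10 count as active.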 Unmarked numbers belong to inactive results. Activity calls are given as the source filed them.
# System: SF-295 CNS
# Test: NCI-60 one-dose screen, 48 h (100 = growth as untreated, 0 = no growth, -100 = all killed)
# Conditions: 10 µM unless noted
row,Compound,growth
1,NC(=NCCCOc1ccc(F)cc1)Nc1ccc(I)cc1,80.8%
2,Cc1cc2nc3c4cccc(O)c4n(CCN(C)C)c3nc2cc1C,32.1%
3,Oc1ccc(C(c2ccc(O)cc2)c2ccc(Br)cn2)cc1,-17.1% (active)

# System: SF-539 CNS
# Test: as above
# Conditions: 10 µM unless noted
row,Compound,growth
1,COc1cc(C=O)ccc1OC1OC(COC(C)=O)C(OC(C)=O)C(OC(C)=O)C1OC(C)=O (stereo not drawn),96.7%
2,CC1=CCC(OC(=O)C(C)(O)CCC(O)(C(=O)OC2(C)C=CC(O)(C(C)C)CC2)C(C)C)(C(C)C)CC1 (stereo not drawn),103%
3,CC(=O)Nc1cccc(-c2ccc3c(c2)NC(=O)/C3=C\c2ccc[nH]2)c1,28.1%
4,CC(C)(C)c1ccc(NS(=O)(=O)c2ccc3nc(NC(=O)c4cnccn4)[nH]c3c2)cc1,-0.716% (active)
5,CC(C)(C)c1cc(/C=N/NC(=O)c2ccccc2NC(=O)c2cccs2)c(O)c(C(C)(C)C)c1,51.7%
6,C#CCNC(=O)[C@H](Cc1ccccc1)NC(=O)[C@]12CC[C@@H](C(=C)C)[C@@H]1[C@H]1CC[C@@H]3[C@@]4(C)CCC(=O)C(C)(C)[C@@H]4CC[C@@]3(C)[C@]1(C)CC2,99.9%
7,CCCCCCNC(=O)Oc1ccc(/C(=C(\C)c2ccccc2)c2ccc(OCCCN(C)C)cc2)cc1,79.4%
8,CC(=O)Nc1ccc(-c2ccc3c(c2)NC(=O)/C3=C\c2ccc[nH]2)cc1,81.4%
9,CCCCOc1ccc(/C=N/Nc2cc(C)nc3ccc(Br)cc23)cc1,-79.3% (active)
10,COc1cc(/C(C)=C(\c2ccc(Cl)cc2)c2ccc(OCCN(C)C)cc2)ccc1F,71.7%
